These results are taken from PubChem BioAssay (NCI).

The panel holds about 83,000 compounds, 20% with a hit somewhere; the sample as a whole holds those more often.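 Compound tested at a single concentration for 48 hours in 96-well plates; a percent growth value below 10 was scored as active.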 Unmarked numbers belong to inactive results. Calls of active or inactive are those of the source.

This assay concerns KM12 colon. In words: NCI-60 one-dose screen, 48 h (100 = growth as untreated, 0 = no growth, -100 = all killed). The conditions noted are these: 10 µM unless noted.
Take `COc1cc(/C=N/NC(=O)c2cnn3c2NC(c2ccccc2)C3)ccc1Oc1ccccc1` (centres undefined): the growth was 16.6%.

As to `C[C@H](c1nc2ccc(N)cc2[nH]1)[C@H]1CC[C@H]2[C@@H]3CCC4=CC(=O)CC[C@]4(C)[C@H]3CC[C@]12C`, the growth was 91.8%.

Consider `COc1cc(C2C3=C(COC3=O)N(CCO)c3cc4c(cc32)CCC4)cc(OC)c1OC` (centres undefined), for which the growth was -16.9% (active).

For `Cc1ccc(NC(C(=O)c2ccccc2)c2ccccc2)cc1` (centres undefined), the growth was 23.7%.

Turning to `OCc1cnccc1NCCCOc1ccccc1`, the growth is 106%.

Consider `Cn1cc(CC2CC(=O)N(c3ccccc3)C2=O)sc1=NC(=O)c1ccccc1` (centres undefined), for which the growth is 98.6%.

On to `OCc1cnc2ccccc2c1NC1CCCCCC1`, for which the growth was 96.4%.

In the case of `Cc1cccc(NC(=O)Nc2ccc(-n3cnc4cc(-c5ccc(O)cc5)ccc43)cc2)c1`, the growth is 13%.

On to `COc1ccc(/C=N/NC(=O)c2cnn3c2NC(c2ccccc2)C3)cc1OC` (centres undefined), for which the growth was 44.6%.

As to `Cc1c(C)c([N+](=O)[O-])c(C)c([N+](=O)[O-])c1C`, the growth was 108%.

Consider `COc1c(Cl)c2c(c(OC)c1OC)-c1ccc(SC)c(=O)cc1[C@@H](NC(=O)OCC(F)(F)F)CC2`, for which the growth was 10.4%.

For the compound `O=C(/C=C/c1ccc(Cl)cc1)c1ccc(NC(=O)N2CCN(c3cc4c(cc3F)c(=O)c(C(=O)O)cn4C3CC3)CC2)cc1`, the growth was 85.8%.

As to `CCOc1ccc(/C=N/Nc2cc(C)nc3ccc(Br)cc23)cc1`, the growth was 84.6%.

Consider `CNC(=O)c1cncc(Cn2nc(C)c(NC(=O)c3ccc(COc4ccc(C(F)(F)F)cc4C)cc3)c2C)c1`, for which the growth is 74.8%.
